From PubChem BioAssay (NCATS)
Records with an inconclusive call do not appear. Activity calls are given as the source filed them. The call rests on the fitted dose curve; in most records, active means well fitted curve in the direction sought with a large enough effect; inconclusive means small, poorly fitted or top-dose-only effect, or another doubt; inactive means no such curve, though single readings can be large; an effect the other way counts as inactive or inconclusive.

Assay: qHTS of pediatric cancer cell lines to identify multiple opportunities for drug repurposing: Primary screen for DAOY cells (AID 1347090); further: nearly all actives have a fitted effect of over 55% in size
Conditions: DAOY medulloblastoma viability, CellTiter-Glo luminescence, 48 h; series mostly up to 46 µM
Outline: (§1)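 Cell viability, CellTiter-Glo luminescence; 500-1,000 cells/well, 8- or 11-point titration, 48 h compound exposure at 37 degrees C, 5% CO2. Controls: DMSO neutral, bortezomib 2.3 µM final as positive.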
Potency means the concentration at half of the fitted maximal effect.

| SMILES | Potency |
| --- | --- |
| CC[n+]1c(-c2ccccc2)c2cc(N)ccc2c2ccc(N)cc21 | 0.841 µM (active) |
| COc1cc(CC(C)N)c(OC)cc1Br (stereo unspecified) | inactive |
| Cc1ccc([N+](=O)[O-])[c]2c1[O][Hg]2 | 1.06 µM (active) |
| CN(C)C(=S)SSC(=S)N(C)C | 0.168 µM (active) |
| CCO[C@H]1O[C@@H]2OC3(C)CC[C@H]4[C@H](C)CC[C@@H]([C@H]1C)[C@@]24OO3 | inactive |
| COc1ccc2c(C(=O)c3ccc(Cl)cc3)c(C)n(CC(=O)O)c2c1 | 21.1 µM (active) |
| C[C@H](N)[C@H](O)c1ccc(O)c(O)c1 | inactive |
| C[C@H](CN1CCOCC1)C(C(=O)N1CCCC1)(c1ccccc1)c1ccccc1 | inactive |

Assay: qHTS of pediatric cancer cell lines to identify multiple opportunities for drug repurposing: Primary screen for SJ-GBM2 cells (AID 1347091)
Conditions: SJ-GBM2 viability, CellTiter-Glo luminescence, 48 h; series mostly up to 46 µM
Outline: as §1

| SMILES | Potency |
| --- | --- |
| CC[n+]1c(-c2ccccc2)c2cc(N)ccc2c2ccc(N)cc21 | 2.66 µM (active) |
| COc1cc(CC(C)N)c(OC)cc1Br (stereo unspecified) | inactive |
| c1ccc2c(c1)Sc1ccccc1N2CC1CN2CCC1CC2 (stereo unspecified) | 23.7 µM (active) |
| C[C@H](N)[C@H](O)c1ccc(O)c(O)c1 | inactive |

Assay: qHTS of pediatric cancer cell lines to identify multiple opportunities for drug repurposing: Primary screen for A673 cells (AID 1347092); further: nearly all actives have a fitted effect of over 45% in size
Conditions: A673 Ewing sarcoma viability, CellTiter-Glo ATP luminescence, 48 h; series mostly up to 46 µM
Outline: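 48 h compound exposure, A673, 500-1,000 cells/well, 37 degrees C/5% CO2. MIPE: 11-point, 0.78 nM-46 µM; NPC: 8-point, 0.59 nM-46 µM (final). Readout CellTiter-Glo luminescence after 15 min RT.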

| SMILES | Potency |
| --- | --- |
| CC[n+]1c(-c2ccccc2)c2cc(N)ccc2c2ccc(N)cc21 | 3.35 µM (active) |
| c1ccc2c(c1)Sc1ccccc1N2CC1CN2CCC1CC2 (stereo unspecified) | 13.3 µM (active) |
| COc1ccc2c3c1O[C@H]1[C@@H](O)C=C[C@H]4[C@@H](C2)N(C)CC[C@@]341 | 23.8 µM (active) |
| CCC(OC(C)=O)C(CC(C)NC)(c1ccccc1)c1ccccc1 (stereo unspecified) | 27.6 µM (active) |
| Cc1ccc([N+](=O)[O-])[c]2c1[O][Hg]2 | 0.0531 µM (active) |
| CN(C)C(=S)SSC(=S)N(C)C | 0.211 µM (active) |
| CCO[C@H]1O[C@@H]2OC3(C)CC[C@H]4[C@H](C)CC[C@@H]([C@H]1C)[C@@]24OO3 | inactive |
| Clc1ccc(CSC(Cn2ccnc2)c2ccc(Cl)cc2Cl)cc1 (stereo unspecified) | 26.6 µM (active) |
| N#Cc1nn(-c2c(Cl)cc(C(F)(F)F)cc2Cl)c(N)c1S(=O)C(F)(F)F (stereo unspecified) | inactive |

Assay: qHTS of pediatric cancer cell lines to identify multiple opportunities for drug repurposing: Primary screen for SK-N-MC cells (AID 1347093)
Conditions: SK-N-MC viability, CellTiter-Glo luminescence, 48 h; series mostly up to 46 µM
Outline: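 Metabolically active cells were quantified by ATP-dependent luminescence (CellTiter-Glo, 15 min at room temperature) following 48 h treatment. Cells had been plated at 500-1,000 per well and settled for 5 h beforehand.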

| SMILES | Potency |
| --- | --- |
| CC[n+]1c(-c2ccccc2)c2cc(N)ccc2c2ccc(N)cc21 | 2.11 µM (active) |
| COc1cc(CC(C)N)c(OC)cc1Br (stereo unspecified) | 44.9 µM (active) |
| COc1ccc2c3c1O[C@H]1[C@@H](O)C=C[C@H]4[C@@H](C2)N(C)CC[C@@]341 | 33.7 µM (active) |
| CCC(OC(C)=O)C(CC(C)NC)(c1ccccc1)c1ccccc1 (stereo unspecified) | 31 µM (active) |
| CC[C@H](O)C(C[C@H](C)N(C)C)(c1ccccc1)c1ccccc1 | 62.3 µM (active) |
| Cc1ccc([N+](=O)[O-])[c]2c1[O][Hg]2 | 0.0944 µM (active) |
| CN(C)C(=S)SSC(=S)N(C)C | 0.188 µM (active) |
| CCO[C@H]1O[C@@H]2OC3(C)CC[C@H]4[C@H](C)CC[C@@H]([C@H]1C)[C@@]24OO3 | 4.73 µM (active) |
| Clc1ccc(CSC(Cn2ccnc2)c2ccc(Cl)cc2Cl)cc1 (stereo unspecified) | 33.5 µM (active) |
| COc1ccc2c(C(=O)c3ccc(Cl)cc3)c(C)n(CC(=O)O)c2c1 | 8.41 µM (active) |
